# Assay outcomes deposited in PubChem by several laboratories.
# proKLK7 act – activators of human kallikrein-7 zymogen; AID 652039; P49862; activation, % at 7 µM; 0.9% of 370,000 active; purified proKLK7, EDANS-DABCYL substrate fluorescence; 100% is mature enzyme control, 0% vehicle;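 active = activation above the mean of all tested compounds plus 3 SD, computed per campaign excluding outliers beyond control limits, cut at about 13% in these data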
# Target sequence (P49862 whole entry, looked up): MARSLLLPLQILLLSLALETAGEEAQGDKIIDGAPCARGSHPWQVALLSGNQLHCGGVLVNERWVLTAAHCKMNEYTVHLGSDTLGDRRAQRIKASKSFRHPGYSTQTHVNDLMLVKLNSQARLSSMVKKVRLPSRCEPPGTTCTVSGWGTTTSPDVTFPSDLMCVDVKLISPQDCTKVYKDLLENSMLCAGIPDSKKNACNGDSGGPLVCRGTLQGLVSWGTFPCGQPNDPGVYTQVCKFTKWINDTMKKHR
# ADAM10 inh – inhibitors of human ADAM10 | O14672 | recombinant ADAM10, EDANS/DABCYL FRET peptide cleavage, 3 h | inhibition, % at 7 µM | 0.62% of 370,000 active | AID 720582;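 active = inhibition above a per-campaign cutoff equal to the mean of compounds falling between control-based bounds plus 3 SD, cut at about 20% in these data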
# Ecoli rRNA inh – inhibitors of bacterial rRNA selective over humanized ribosomes; E. coli WT GFP vs humanized-ribosome RFP mutants, fluorescence, 24 h; hits give low values; DMSO median 0, no signal -100; GFP signal change (wild-type ribosome), % (no concentration beside the values); 1.6% of 350,000 active;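 active = significant combined selectivity score with lowered wild-type GFP, culture density cut under 30%, mutant RFP and density less affected; inactive = any of these conditions unmet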
# ADAM17 inh – inhibitors of human ADAM17; 0.83% of 370,000 active; recombinant ADAM17, EDANS/DABCYL FRET peptide cleavage; AID 720648; inhibition, % at 6.95 µM; P78536;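 active = inhibition above the mean of compounds lying between control limits plus 3 SD, set per campaign, cut at about 8.5% in these data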
# FGF22 binding – shifts melting point of recombinant human FGF22 | Q9HCT0 | activity (Tm shift, normalised), % at 9.99 µM | 1.5% of 340,000 active | recombinant FGF22 thermal shift, SYPRO orange fluorescence; percent of sucrose octasulfate shift, DMSO zero;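 active = mean Tm shift, scaled 0 neutral to 100 positive control, at about 1.3% or above, every replicate too, limit read from the data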
# Target sequence (Q9HCT0 whole entry, looked up): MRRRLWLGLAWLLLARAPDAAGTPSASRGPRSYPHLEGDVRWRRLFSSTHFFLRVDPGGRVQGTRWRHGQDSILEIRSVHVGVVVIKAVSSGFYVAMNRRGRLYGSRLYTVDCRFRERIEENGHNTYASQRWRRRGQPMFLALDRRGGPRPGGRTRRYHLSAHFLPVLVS
# proKLK7 act conf – proKLK7 activation, confirmation; shares compounds with proKLK7 act; activation, % at 7 µM; 68% of 3,200 active; purified proKLK7, EDANS-DABCYL substrate fluorescence; scaled: vehicle 0, mature enzyme 100; AID 686949;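 active = activation, as change over the incubation, above the mean of all tested compounds plus 3 SD, cut at about 13% in these data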
# EDANS-DABCYL int – fluorescence interference counter-screen for KLK7 activators; shares compounds with proKLK7 act; EDANS-DABCYL substrate fluorescence interference, no enzyme, 4 h; solvent 0%, active enzyme control 100%; activation, % at 7 µM; 80% of 3,200 active; AID 686952;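 active = activation above the all-compound mean plus 3 SD, ignoring values outside control-based bounds, cut at about 4.8% in these data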;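 also: value is the 4 h activation minus the activation read at time zero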
# A number is an active result; – = inactive; · = not tested or not shown. Rows were chosen to be rich in hits. Some 3.8% of all compounds tested hit in one or more screens of this group.
SMILES,proKLK7 act,ADAM10 inh,Ecoli rRNA inh,ADAM17 inh,FGF22 binding,proKLK7 act conf,EDANS-DABCYL int
O=C(N/N=C/C(Br)=C/c1ccccc1)C1CC1,–,–,–,–,–,·,·
O=C1CC(c2ccc(O)c(O)c2)Oc2c1ccc(O)c2O (stereo unspecified),16,–,–,–,–,–,7.7
Cc1ccc(CNCc2ccco2)cc1,–,–,–,–,–,·,·
CC(=O)c1ccc(NC(=O)CSc2nc(Nc3ccccc3)nc(N3CCOCC3)n2)cc1,–,–,–,–,–,·,·
CCN(CC)C(=O)c1[nH]cnc1C(=O)Nc1ccccc1,–,–,–,–,–,·,·
CC[C@]12c3[nH]c4cc(-c5ccco5)ccc4c3CCN1C(=O)[C@@H](CC(=O)NCCN1CCOCC1)C[C@@H]2C(=O)N1CCN(C(=O)C2CC2)CC1,110,–,–,–,–,76,83
Oc1ccc(-c2csc(-c3cccnc3)n2)cc1O,–,–,–,–,–,·,·
CCCNC(=O)Nc1ccc2c(c1)OC[C@H](C)N(Cc1cccnc1)C[C@H](C)[C@@H](OC)CN(C)C2=O,·,·,–,·,–,·,·
C[C@H](NC(=O)c1cc2c(cn1)[nH]c1ccccc12)C(=O)O,18,–,–,–,–,–,7.4
CCC(=O)N(C)C[C@H]1Oc2cc(-c3ccc(C#N)cc3)ccc2S(=O)(=O)N([C@H](C)CO)C[C@H]1C,·,·,–,·,–,·,·
COc1ccc(NC(=O)COc2ccc(/C=C/c3cc[n+](C)cc3)cc2OC)cc1,31,–,–,–,–,64,68
CCc1cc2c(COC(=O)c3cc(S(=O)(=O)N4CCOCC4)ccc3F)cc(=O)oc2cc1O,113,–,–,–,–,446,456
O=C(Nc1ccc2nccnc2c1)Nc1ccccc1Cl,20,–,–,–,–,46,44
C/C=C/c1cnc2c(c1)C(=O)N([C@@H](C)CO)C[C@H](C)[C@@H](CN(C)C(=O)CN1CCOCC1)O2,·,·,–,·,–,·,·
Cc1cc(=O)oc2c3c(cc(OCC(=O)N4CCC(C(=O)O)CC4)c12)OC(C)(C)CC3,47.5,–,·,–,–,64.6,60.8
O=C(OCc1cc(=O)oc2cc(O)ccc12)c1cc(S(=O)(=O)N2CCOCC2)ccc1F,644,–,–,–,–,677,654
O=c1c(-c2ccc(Cl)cc2)coc2c(CN3CCOCC3)c(O)ccc12,19,–,·,–,·,21,23
O=c1c(-c2ccccc2)coc2c(CN3CCCC3)c(O)ccc12,67,–,·,–,·,39,49
O=C(CN1CCOCC1)N[C@@H]1CC[C@@H](CCn2cc(C3CCCC3)nn2)O[C@H]1CO,·,·,–,·,·,·,·
COc1ccc(OC)c(C2C(C#N)=C(N)Oc3c2c(C)nn3-c2cccc(Cl)c2)c1 (stereo unspecified),19,–,·,–,·,35,33
Cc1oc2c(CN3CCOCC3)c(O)ccc2c(=O)c1-c1ccccc1,73,–,-24,–,–,23,30
COc1ccc(NC(=O)N(C)C[C@H]2OCCCC[C@H](C)Oc3ccc(NC(=O)NC(C)C)cc3C(=O)N([C@@H](C)CO)C[C@H]2C)cc1,·,·,–,·,–,·,·
CNC[C@@H]1OCCCC[C@@H](C)Oc2ccc(NS(=O)(=O)c3c(C)noc3C)cc2C(=O)N([C@@H](C)CO)C[C@H]1C,·,·,·,·,–,·,·
CCOC(=O)[C@@H]1[C@H]2COc3ccc(Br)cc3[C@@H]2N2C(=O)N(c3ccc(Br)cc3)C(=O)[C@]12C,–,–,–,–,–,·,·
C[C@@H](NC(=O)[C@@H]1[C@@H](CO)[C@@H]2Cn3c(cccc3=O)[C@@H]2N1CC1CCCC1)c1ccccc1,·,·,–,·,–,·,·
SMILES,proKLK7 act,ADAM10 inh,Ecoli rRNA inh,ADAM17 inh,FGF22 binding,proKLK7 act conf,EDANS-DABCYL int
COc1cccc(Oc2c(C)oc3c(CN4CCOCC4)c(O)ccc3c2=O)c1,31,–,–,–,–,–,23
COc1cccc(-c2nc3ccccc3c(=O)o2)c1,–,–,·,–,·,·,·
O=C(CCCOc1ccccc1)N1CCCc2ccccc21,–,–,·,–,·,·,·
CCC1NC(C(=O)O)Cc2c1[nH]c1ccccc21 (stereo unspecified),35.7,–,·,–,–,–,9.8
NC(=O)CSc1nnc(NC(=O)C2CC(=O)N(c3ccc(F)cc3)C2)s1 (stereo unspecified),–,–,–,–,–,·,·
CCC(=O)N[C@H]1C=C[C@@H](CC(=O)NCc2ccccc2OC)O[C@@H]1CO,·,·,–,·,–,·,·
CO[C@@H]1CN(C)C(=O)c2ccc(NS(C)(=O)=O)cc2OC[C@H](C)N(Cc2cncnc2)C[C@@H]1C,·,·,–,·,–,·,·
COc1ccc(-c2cc3ncnc(Cl)c3s2)cc1,27,–,–,–,–,–,–
O=C(COC(=O)c1cccnc1Cl)c1ccc(Cl)s1,–,–,–,–,–,·,·
O=C(C[C@@H]1C[C@H]2c3cc(NC(=O)C4CCC4)ccc3O[C@H]2[C@@H](CO)O1)NCC1CC1,·,·,–,·,–,·,·
N=C1/C(=C/c2cccn2Cc2ccc(F)cc2)C(=O)N=C2SC=CN12,28,–,–,–,–,–,5.6
CCOC(=O)c1oc2ccc(OC)cc2c1NC(=O)CN1CCN(C)CC1,16,–,·,–,·,–,–
C[C@H](CO)N1C[C@H](C)[C@@H](CN(C)Cc2ccc3c(c2)OCO3)OCCCC[C@H](C)Oc2ccc(NC(=O)Nc3cccc4ccccc34)cc2C1=O,·,·,–,·,–,·,·
CC(=O)Nc1ccc(S(=O)(=O)C(C#N)c2nc3ccccc3nc2NCCCO)cc1 (stereo unspecified),39,–,–,–,–,53,69
C[C@H]1CN([C@@H](C)CO)C(=O)Cc2cc(NC(=O)Cn3cnnn3)ccc2O[C@H]1CN(C)C(=O)Nc1ccc(F)cc1,·,·,–,·,·,·,·
CC(C)NC[C@H](O)c1ccc(O)c(O)c1,47,–,·,–,–,49,51
C=C(C)Cn1c2ccc(NC(=O)CCc3cccnc3)cc2c(=O)n1C,21,–,–,–,–,23,26
CCOC(=O)CCc1c(C)c2ccc3c(c2oc1=O)CN(CCCO)CO3,52.3,–,–,–,–,71.2,75.3
COc1ccc(/C=C/C(=O)Nc2ccncc2)cc1OC,17,–,–,–,–,13,13
Cc1ccc2c(C)c(C(=O)Nc3ccc(S(N)(=O)=O)cc3)oc2c1C,–,–,–,–,–,·,·
CC1=CC(C)(C)Nc2ccc(OC(=O)c3ccco3)cc21,–,–,·,–,·,·,·
CCOC(=O)C1CCN(C(c2cc3ccc(C)c(C)c3[nH]c2=O)c2nnnn2C2CCCCC2)CC1 (stereo unspecified),–,–,·,–,·,·,·
